# Reference: ChEMBL document CHEMBL4513216, “Probing the Open Global Health Chemical Diversity Library for Multistage-Active Starting Points for Next-Generation Antimalarials” (ACS Infect Dis, 2020)
# Hit rate of the full screen: of about 69,000 compounds, about 8,600 (12%) showed an effect of 50% or more. Many of the other results were omitted from the sample, so strong results are more common in it than they were.
# Test system: Plasmodium berghei
# Assay: Screen against P. berghei liver stage (PbLuc), transformed with Luciferase, at 10uM
# Type: functional, HepG2
# Details: tested at 10 uM
row,SMILES,INHIBITION [%]
1,Cc1cc(C[S+]([O-])Cc2ccccc2F)no1 (stereo not drawn),40.7
2,COc1ccsc1C(=O)NCCNc1ccccc1,-33
3,CCc1noc(CN2CCC(NC(=O)c3ccc(C)s3)CC2)n1,-30
4,CCn1nc2c(cc1=O)CN(Cc1nc3ccccc3o1)CC2,8.24
5,NC(=O)C1CCCN1Cc1cccc(NC(=O)c2cc(Cl)cc(Cl)c2)c1 (stereo not drawn),68.8
6,CC/C=C(\C)CN1CCC(CNC(=O)c2ccc(=O)[nH]c2)CC1,-24.7
7,Cc1ncnc2c1CCN(Cc1cccs1)CC2,-33
8,COCCCS(=O)(=O)N1CCN(Cc2cccn2C)CC1,51.1
9,Cn1ccnc1N1CCN(C(=O)Cc2ccc(F)cc2)CC1,0
10,CNC(=O)CN1CCOCC2(CCCN(Cc3ccsc3)C2)C1 (stereo not drawn),-17.1
11,Cc1ccc(S(=O)(=O)N2CCOCC2C(N)=O)c(F)c1 (stereo not drawn),27.4
12,c1ccc(COC[C@@H]2CCC[C@@]23CNCCO3)nc1,72
13,COc1ccccc1C(O)CNC(=O)NCc1csc(C)n1 (stereo not drawn),13.3
14,CC(C)c1cc(N2CCC(C(C)N3CCCC3)CC2)n2nccc2n1 (stereo not drawn),73
15,Cn1ccnc1CN1CCC2(COCCN(S(=O)(=O)C3CC3)C2)C1 (stereo not drawn),64.3
16,c1cncc(COCc2nnc3n2CCN(Cc2cccs2)C3)c1,-8.94
17,CSC(C)(C)CNC(=O)NCc1cccc(-n2ccnc2)c1,17.2
18,Cn1ccc(C(=O)N2CCN(c3ncccn3)CC2)cc1=O,31.3
19,Cc1ncsc1-c1nnc(C2CCN(Cc3ccc(F)cc3)CC2)o1,35.3
20,Cc1ccc2c(c1)C(=O)NCC1(CCN(C(=O)c3sccc3C)CC1)O2,41.2
21,CC(CNC(=O)c1ccc(F)cc1Cl)N1CCCC1 (stereo not drawn),35.6
22,O=S(=O)(c1cccs1)N1Cc2nc(CN3CCCC3)oc2C1,67.5
23,Cc1ccc2c(n1)N(C)CCN(C(=O)C1CC1)C2,7.84
24,Cc1noc(C(C)C)c1C(=O)NS(=O)(=O)c1ccc2c(c1)OCCCO2,7.9
25,CN(Cc1ncc(C(C)(C)C)o1)CC1CCCN1c1cccnn1 (stereo not drawn),86.6
26,CN(C)c1cc(C(F)(F)F)nc(N2CCCC2c2ccccn2)n1 (stereo not drawn),-84.3
27,CCC(CN1CCCC1)NC(=O)Cc1c(C)[nH]c2c(C)cc(C)cc12 (stereo not drawn),41.2

row,SMILES,INHIBITION [%]
1,CCS(=O)(=O)N1CCC(NC(=O)c2cc(C(C)C)ccc2O)CC1,-7.1
2,COc1cccc(C(=O)N2C[C@@H]3CC[C@H]2CN(Cc2cscn2)C3)c1,7.3
3,O[C@@]1(c2ccccn2)CC[C@H]2CN(Cc3ccccn3)C[C@H]21,29.3
4,CC(C)OCc1ncn2c1CN(Cc1ccoc1)CCC2,59
5,N#Cc1cccc(CN2Cc3nccn3CC(CN3CCCC3)C2)c1 (stereo not drawn),-13
6,O=C(c1ccc(Cl)cc1)N1CCc2nc(C(=O)N3CCCC3)sc2CC1,-29.3
7,CCc1noc(CN2CCCC2c2noc(C3CC3)n2)n1 (stereo not drawn),27.4
8,CCc1ccc(-c2c(C)c(-c3cnn(C)c3)nc(N)c2C#N)o1,-7.7
9,Cc1ccccc1-c1noc(CNc2ccc(F)cc2OCCO)n1,52.6
10,COc1ccccc1C(N)CC(C)C (stereo not drawn),48.3
11,CC(NCc1ccccc1Br)c1ccc2[nH]c(=O)[nH]c2c1 (stereo not drawn),51.6
12,Cc1csc(CNC(=O)NC(C)c2ccc3c(c2)CCC(=O)N3)n1 (stereo not drawn),9.64
13,CCCc1cc(N2CCC(NCCc3ccc(O)cc3)CC2)nc(C)n1,30.3
14,O=C(NCC(F)(F)F)c1ccncc1,-6.67
15,OC(COCc1ccccc1F)CN1CCC(Cn2cccn2)CC1 (stereo not drawn),46.3
16,COc1cccc2cc(CNC(=O)N3CCCC(O)C3)oc12 (stereo not drawn),42.7
17,CCN(CCO)C[C@@H]1CN(c2cc(C(F)(F)F)cc(C)n2)C[C@@H]1CO,12.9
18,O=C1CO[C@H]2CCN(C(=O)c3ccc4c(c3)CCCC4)CC[C@@H]2N1,16.675
19,CCCN1CCN(C(=O)c2scnc2C)CC1,11.1
20,CNc1cc(C2CN(Cc3cccnc3NC)CCO2)nc(C)n1 (stereo not drawn),1.62
21,CCCc1cnc(C)nc1N1CCC(Cc2ccc(CO)cc2)C1 (stereo not drawn),75
22,O=C(c1cccnc1N1CCCCC1)N1CCCC(n2cccn2)C1 (stereo not drawn),-11.9
23,Cc1nc(N2CCCC2)nc2c1CCN(C(=O)c1ccoc1C)CC2,3.17
24,CC(=O)N1CCN(Cc2ccc3c(c2)OCCO3)CC(O)C1 (stereo not drawn),15.8
25,CC(NC(=O)CNS(C)(=O)=O)c1ccccc1Oc1ccccc1 (stereo not drawn),37.1
26,CCCC(=O)N(CCN1CCOCC1)c1nc2c(OC)ccc(C)c2s1,-0.473
